Experimental data taken from ChEMBL document CHEMBL4513216, “Probing the Open Global Health Chemical Diversity Library for Multistage-Active Starting Points for Next-Generation Antimalarials” (ACS Infect Dis, 2020).
Among all 69,000 compounds or so, about 8,600 (12%) showed an effect of 50% or more. The full list was thinned out, with strong results kept by preference.

test system: Plasmodium berghei; experiment: Screen against P. berghei liver stage (PbLuc), transformed with Luciferase, at 10uM; type: functional, HepG2; conditions: tested at 10 uM

Row | SMILES | INHIBITION [%]
1 | CC(C)Cc1ccc(S(=O)(=O)Nc2ccc(=O)n(C)c2)cc1 | 88.5
2 | CS(=O)(=O)CCC(=O)NC1(c2cccc(Br)c2)CC1 | 5.14
3 | O=C(CN1C(=O)CCC1=O)NCc1cc(C2CC2)n(C2CCCC2)n1 | 13.9
4 | CCN(C)c1ccc(CNS(=O)(=O)C2CCOCC2)cc1F | 50.1
5 | CO[C@H]1CCN(Cc2cccs2)[C@@H]2CN(Cc3ccncc3)C[C@H]12 | 61.3
6 | Cc1cnc(C)c(N2C[C@H]3OC(=O)N(C4CCCC4)[C@H]3C2)n1 | 68.1
7 | Cc1cc(-c2cnc(NC3CCCC3)nc2-c2ccoc2C)on1 | 78.5
8 | Cc1cnc(N2CCC3(CCC(C(=O)NC(C)C)C3)CC2)nc1 (centres undefined) | 11.3
9 | Cc1cnn(C2CCCN(C(=O)c3cc(Cl)c4c(c3)OCO4)C2)c1 (centres undefined) | 37.9
10 | CCN1CCC(N2CCN(C)C3(CCC(=O)N(CCOC)CC3)C2)CC1 (centres undefined) | 7.92
11 | CC(C)C[C@H](NC(=O)Cc1csc(-c2cccc(Cl)c2)n1)C(=O)O | 40.8
12 | CCCOc1cccc(-c2nc3c([nH]2)CCNC3)c1 | 13.7
13 | Cc1cc(S(C)(=O)=O)c(C)c(S(=O)(=O)NC2CCCC2)c1 | -1.28
14 | c1ccc(Cc2nc(CNCCn3cccn3)cs2)cc1 | 21.5
15 | CN(C)S(=O)(=O)N1C[C@@H](Oc2ccccn2)[C@H]2OCCC[C@H]21 | -4.74
16 | O=C(Cc1cccs1)NCC1(O)CCc2ccccc2C1 (centres undefined) | 37.4
17 | CN(CCn1nc2ccccn2c1=O)CC(=O)N1CCCC1 | 18.2
18 | COc1ccc(OC)c(NC(=O)c2c(C)cn(C)c2CC(=O)O)c1 | 29
19 | CCN(C)S(=O)(=O)N1CCCC(c2cccc(C(=O)O)c2)C1 (centres undefined) | -5.38
20 | CCNc1ncc(C(=O)NC2CCOCC2)cn1 | 1.94
21 | CCN(CC)Cc1cc(=O)n2c(n1)CN(C(=O)c1ccnnc1)CCC2 | -20.2
22 | O=S(=O)(c1c(F)cccc1F)N1CCC(Cn2cccn2)CC1 | 36.3

Row | SMILES | INHIBITION [%]
23 | Cc1noc(C)c1C(=O)N1CCC(n2cccn2)CC1 | 19.4
24 | O=C(Cc1ccc2c(c1)CCO2)N1CCN(c2nccs2)CC1 | 9.14
25 | O=C(c1ccc(Cl)cc1)N1CCCn2nnc(Cn3cccn3)c2C1 | 10.8
26 | CC(C)(C)CN[C@@H]1CO[C@H](CNC(=O)Nc2ccccc2)[C@H]1O | 41.1
27 | NC(=O)c1ccc(N2CCCCC2)c(NC(=O)c2ccc(F)cc2F)c1 | 89.1
28 | CNC(=O)C(C)(C)N1CCC[C@H]1C(=O)NCC(C)C | 27.2
29 | CCCc1n[nH]c(C2CN(CCC(F)(F)F)CCO2)n1 (centres undefined) | 29.7
30 | CCn1ncc(CN2C[C@@H]3CCCN3C[C@H]2CCSC)c1C | 2.71
31 | Clc1snnc1CN1CCCC1Cn1cccn1 (centres undefined) | -36.1
32 | c1cncc(CN2CCc3ncnc(NCCc4c[nH]cn4)c3CC2)c1 | 38.3
33 | Cc1ccc(-c2nc(CN3CC(n4nc(C)cc4C)C3)no2)cc1 | 1.86
34 | CCc1ccc(CN(CCCn2ccnc2)Cc2ccc(C)s2)o1 | 52.3
35 | CCC(C)S(=O)(=O)N1CCc2nc(C3CCNCC3)ncc2C1 (centres undefined) | 57.5
36 | O=c1[nH]c2csnc2c(=O)n1Cc1ccc(Br)cc1 | 29.1
37 | CC(C)c1nc(CN2CCCCC2)cs1 | 47.9
38 | Cc1n[nH]c(C)c1C1COCCN1c1ncnc2sccc12 (centres undefined) | 71.4
39 | CCS(=O)(=O)N1CCC2(CCC(N3CCCC3)c3ccccc32)CC1 (centres undefined) | 23.1
40 | CCc1nnc2n1CCN(C(=O)CN(C)Cc1ccccc1)C2 | 20.1
41 | O=C(NCCC(=O)N1CCCc2ccccc21)c1cc(F)cc(F)c1 | -19.9
42 | COc1cn(-c2ccccc2)nc1C(=O)NCCN1CCCC(C)C1 (centres undefined) | 22.3
43 | FC(F)(F)COCCN1CCOC(Cn2cccn2)C1 (centres undefined) | 40
44 | O=C(NCc1ccccc1F)Nc1ccn(CCN2CCOCC2)n1 | 50.1

Row | SMILES | INHIBITION [%]
45 | O=C1CCCCN1CCCNCc1cnc(C2CCC2)s1 | 3.87
46 | Fc1ccccc1Sc1ccccc1CNC1=NCCN1 | 75.7
47 | CN1CCCCC1Cc1nc2c(cc1C(N)=O)CCC2 (centres undefined) | -107
48 | O=C(CNCCn1cccn1)NCC1(c2ccccc2)CCOCC1 | 25.4
49 | CCC(NC(=O)C1CC1)c1ccccc1OCC(=O)N1CCCC1 (centres undefined) | 9.47
50 | CCc1ncc(CN2CCC3(CCCN(CC4CCC4)C3)C2)cn1 (centres undefined) | 57.5
51 | Cc1cccc(OC2CN(C(=O)C3CC(=O)N(C(C)(C)C)C3)C2)c1 (centres undefined) | 25.5
52 | O=C(O)[C@@H]1OCC(=O)N(Cc2cccc(Cl)c2)[C@@H]1c1ccccc1 | -25.3
53 | CCS(=O)(=O)CC(C)N(C)C(=O)COc1ccccc1C#N (centres undefined) | -29.7
54 | O=C(c1ccccc1)N1CCC[C@]2(C[C@@H](Oc3ncccc3F)CO2)C1 | 5.96
55 | COCCN1CCO[C@H]2CN(C(=O)c3cccs3)C[C@H]21 | 77.7
56 | CCOCCCNC(=O)c1nn(CC)cc1Br | 1.86
57 | CCC(=O)N1CCN(C(=O)Nc2cccc(N3CCOCC3)c2)CC1 | 23.2
58 | COCc1nc(C(=O)N2CCCC(n3nc(C)nc3C)C2)cs1 (centres undefined) | 26.4
59 | Cc1ncsc1C(=O)N1CCN(Cc2ccccc2)CC1C (centres undefined) | 23.8
60 | Cn1nc(Br)c2c(NCCS(N)(=O)=O)ncnc21 | 36.4
61 | CCOc1cc(CN(C)Cc2ccccc2)ccc1OC(F)F | 68.8
62 | CCOc1cc(CNC(C)c2ccc(F)cc2)ccn1 (centres undefined) | 21.5
63 | COc1cc(N2CCC3(CC2)CCN(c2cccnc2)C3=O)ncn1 | 68.4
64 | CC(C)c1cc(NC(CO)CO)n2nccc2n1 | 33.2
65 | COCCCNC(=O)c1cc(-c2cnc(N(C)C)nc2)cn1CC1CC1 | -22.1
66 | O=C(NCc1ccco1)[C@H]1CC[C@@H]2[C@@H](CCN2c2ncccn2)O1 | 7.77

Row | SMILES | INHIBITION [%]
67 | Cc1nn(C)c(Cl)c1C1CCCN1Cc1ccc(C(N)=O)cc1 (centres undefined) | -1.14
68 | Cc1ncsc1CN1CC[C@H]2C(=O)N(c3ccccc3)CCO[C@H]2C1 | 23.3
69 | COCCC(=O)N1CCOCC(Cc2ccc3c(ccn3C)c2)C1 (centres undefined) | 17.475
70 | Cn1ncc(Cl)c1C(=O)N1CCC(c2nnsc2S(C)(=O)=O)CC1 | -9.2465
71 | Cc1cc2c(=O)n3c(nc2s1)CCN(C(=O)c1c(C)noc1C)CC3 | 41.2
72 | O=C(NC1CCCN(CCc2ccccc2)C1)c1cnccn1 (centres undefined) | -0.29
73 | CCC[C@H]1CN(CCS(C)(=O)=O)C[C@@H]1NC(=O)c1ccccn1 | 26.6
74 | Cc1ccccc1CS(=O)(=O)Cc1nc(C2CC2)no1 | 9.16
75 | Cc1cccc(N2CC3(CCN(C(=O)NC(C)C)C3)CC2=O)c1 (centres undefined) | 14.6
76 | O=C(OC1CCC1)c1ncccc1OCC(F)(F)F | 8.08
77 | OCCN1CCC2(CCc3cc(-c4ccoc4)ccc32)CC1 | 28.2
78 | O=C(c1ccc(Cl)cc1F)N1CCC(Cn2cc(CO)nn2)CC1 | 6.67
79 | CN1CCOC(CNC(=O)CCCOc2cccc(F)c2)C1 (centres undefined) | -5.2
80 | CN(Cc1ccc(C(=O)O)cc1)C(=O)c1sccc1OC(F)F | 52.5
81 | Cc1ccc(CN2CCC3(CC2)CC3CN(C)Cc2cccnc2)o1 (centres undefined) | -24.9
82 | CNC(=O)c1c(C)cccc1NCc1noc(C2CC2)n1 | 74
83 | Cc1cc(-c2cnc(NC3CCCC3)nc2-c2ccco2)on1 | -18.9
84 | Cc1ccsc1CN(CCN(C)C)Cc1ccccn1 | 35.1
85 | CCCc1n[nH]c(=O)n1Cc1ccc(OC)cc1 | -32.6
86 | COCCC(=O)N1CCC2(COCc3cnc(N4CCOCC4)nc32)C1 (centres undefined) | 34.7
87 | CN(C)CCn1nc(C2CCN(S(=O)(=O)N(C)C)C2)c2cccnc21 (centres undefined) | 6.33
88 | c1coc(CN2CC[C@H]3O[C@@H](COCC4CC4)CC[C@H]32)c1 | 53.9

Row | SMILES | INHIBITION [%]
89 | CS(=O)(=O)c1cccc(C(=O)NCC2Cc3ccccc3O2)c1 (centres undefined) | 9.06
90 | Cc1ccc(N2CCCc3sc(C(=O)NCC4CCCO4)nc32)nn1 (centres undefined) | 15.4
91 | COCCn1c(-c2cccc(OC)c2)cnc1NC(=O)NCC(C)C | 25.1
92 | CC1c2ncc(Cn3cccn3)n2CCN1c1ncccn1 (centres undefined) | 23.1
93 | O=C(CC1CCCC1)N1CCC(c2nnc(-c3ccccn3)o2)CC1 | -18.1
94 | CNC(=O)c1cn2cc(-c3cccc(Cl)c3)n(CC3CC3)c(=O)c2n1 | 55.4
95 | CN(C)C[C@H]1C[C@@H]2CN(C(=O)c3ccno3)C[C@@H]2O1 | 34.9
96 | CCC(=O)Nc1c(C)nn(COc2cccc(F)c2)c1C | 26.7
97 | CC(=O)NCCNC(=O)c1sc(-c2ccc(Cl)cc2)nc1C | -14.75
98 | O=C(NCc1ccco1)c1nn(C2CCS(=O)(=O)C2)c2c1CCCC2 (centres undefined) | -18.2
99 | Cc1cccc(NC2CCN(C(=O)Nc3ccc(F)cc3C)CC2)n1 | -0.113
100 | CN1CC[C@H](N(C)Cc2ccccc2)C[C@H](O)C1 | 18.4
101 | Cc1ccsc1C(=O)N1CCCC(c2[nH]ncc2S(C)(=O)=O)C1 (centres undefined) | 17.4
102 | CCN(CC(=O)Nc1cc(Cl)ccc1C)C(=O)c1ccncc1 | -10.8
103 | CC(C)N1CCCn2nc(C(=O)NCCc3c[nH]cn3)cc2C1 | 18.2
104 | Cc1nc(CN2CCN(C(=O)C(c3ccccc3C)N(C)C)CC2)no1 (centres undefined) | 6.66
105 | COCCNc1nnc(-c2cnc(C)cn2)s1 | -54.1
106 | Cc1nccn1CC1CCN(C(=O)c2ccccc2)CC1 | 67.4
107 | Cc1cc(C)c2cc(CNCc3cccnc3)c3nn(C)c(=O)n3c2c1 | 50.1
108 | COc1ccc(C(=O)CCc2nc(C3CC3)no2)cc1 | -23.3
109 | OC1CCN(Cc2ccnc(-c3cccnc3)n2)CC1 | 42.4
